Assay results reported in PubChem BioAssay (Tox21).
Records with an inconclusive call do not appear. The source made the active and inactive calls. Unless noted, calls follow the shape of the full dose curve.

What was measured:
[1] = Nuclear factor erythroid 2-related factor 2/antioxidant responsive element (Nrf2/ARE) small molecule agonists: luciferase reporter gene qHTS assay in human keratinocytes (AID 1919969); also: nearly all actives have a fitted effect of over 35% in size; also: potency is read from the fitted curve at half-maximal effect
[2] = biological target: Gonadotropin-releasing hormone receptor (Homo sapiens) (UniProt P30968); test: Human gonadotropin-releasing hormone receptor (GnRHR) small molecule agonists, calcium flux assay in GnRHR-HEK293 cells (AID 1920063); also: nearly all actives have a fitted effect of over 35% in size
Chain of Gonadotropin-releasing hormone receptor (Homo sapiens) (P30968 whole entry, looked up): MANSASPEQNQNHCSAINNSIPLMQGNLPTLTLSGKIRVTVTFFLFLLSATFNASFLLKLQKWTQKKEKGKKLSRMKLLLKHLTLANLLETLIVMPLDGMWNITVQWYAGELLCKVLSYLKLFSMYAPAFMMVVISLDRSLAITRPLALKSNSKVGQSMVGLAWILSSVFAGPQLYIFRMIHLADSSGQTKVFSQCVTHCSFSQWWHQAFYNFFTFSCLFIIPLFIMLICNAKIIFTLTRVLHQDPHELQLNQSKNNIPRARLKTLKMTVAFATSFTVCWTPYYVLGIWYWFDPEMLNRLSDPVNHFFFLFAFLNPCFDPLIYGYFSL
In short: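 Cells: HEK293 stably expressing human GnRHR. Steps: overnight (18 h) culture, 1 h calcium dye loading at 37 C, compound addition, kinetic fluorescence read at 480/540 nm. Each compound tested at 15 concentrations in triplicate.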

[3] = biological target: KiSS-1 receptor (Homo sapiens) (UniProt Q969F8); test: Human kisspeptin (KISS1R) small molecule agonists, calcium flux assay in KISS1R-HEK293 cells (AID 1920064; active = well fitted activation curve with a large enough effect in the repeat runs)
Chain of KiSS-1 receptor (Homo sapiens) (Q969F8 whole entry, looked up): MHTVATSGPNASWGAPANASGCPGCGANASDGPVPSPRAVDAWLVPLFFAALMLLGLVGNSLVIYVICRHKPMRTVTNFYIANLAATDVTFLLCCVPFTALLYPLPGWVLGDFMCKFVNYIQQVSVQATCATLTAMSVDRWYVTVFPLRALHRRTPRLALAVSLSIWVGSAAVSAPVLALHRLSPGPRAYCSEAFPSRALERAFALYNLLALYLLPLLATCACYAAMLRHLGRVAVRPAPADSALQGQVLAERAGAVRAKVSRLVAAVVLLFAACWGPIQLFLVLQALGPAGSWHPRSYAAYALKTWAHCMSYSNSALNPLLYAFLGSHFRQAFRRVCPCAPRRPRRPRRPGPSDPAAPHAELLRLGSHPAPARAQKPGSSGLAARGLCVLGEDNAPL
In short: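 Cells plated and incubated 18 h; dye added, 1 h at 37 C; compounds in DMSO pinned in; signal read at 480/540 nm every second for 3 min. Each compound tested at 15 concentrations in triplicate.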

[4] = G protein-coupled receptor (GPCR) small molecule agonists, calcium flux assay: HEK293 wild type cell line counter screen (AID 1920065)
In short: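 Counter-screen of the Tox21 10K library for non-specific calcium release: dye-loaded cells received compounds in DMSO and were monitored by kinetic fluorescence (480/540 nm, 3 min). Fifteen concentrations, run in triplicate.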

[5] = p53 small molecule agonists, cell-based qHTS assay with human liver microsomes (AID 1963577);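 also: p53 response element beta-lactamase reporter cells with liver microsomes plus NADPH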
In short: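 Metabolically competent format: test substances, human liver microsomes and NADPH (both 0.5 mg/mL final) incubated with p53RE-bla cells 16 h at 37 C. Beta-lactamase reporter signal then quantified by fluorescence.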

[6] = p53 small molecule agonists, cell-based qHTS assay with rat liver microsomes (AID 1963578)
In short: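 Each plate received p53RE-bla cells, then compound, then rat liver microsomes and NADPH (both 0.5 mg/mL final). Plates were held 16 h at 37 C, and beta-lactamase activity was detected with LiveBLAzer over 2 h.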

[7] = p53 small molecule agonists, cell-based qHTS assay: qHTS cell viability counter screen (AID 1963581); also: nearly all actives have a fitted effect of over 45% in size
In short: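 Cells: HCT-116 with p53 response element-driven beta-lactamase. Treatment: 16 h, 37 C, compounds in DMSO. Read: CellTiter-Glo luminescence after 30 min RT.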

[8] = biological target: 5-hydroxytryptamine receptor 2A (Homo sapiens) (UniProt P28223); test: 5-hydroxytryptamine receptor 2A (HTR2A) small molecule antagonists, cell-based qHTS assay (AID 1963586); also: nearly all actives have a fitted effect of over 45% in size; also: potency is read from the fitted curve at half-maximal effect
Chain of 5-hydroxytryptamine receptor 2A (Homo sapiens) (P28223 whole entry, looked up): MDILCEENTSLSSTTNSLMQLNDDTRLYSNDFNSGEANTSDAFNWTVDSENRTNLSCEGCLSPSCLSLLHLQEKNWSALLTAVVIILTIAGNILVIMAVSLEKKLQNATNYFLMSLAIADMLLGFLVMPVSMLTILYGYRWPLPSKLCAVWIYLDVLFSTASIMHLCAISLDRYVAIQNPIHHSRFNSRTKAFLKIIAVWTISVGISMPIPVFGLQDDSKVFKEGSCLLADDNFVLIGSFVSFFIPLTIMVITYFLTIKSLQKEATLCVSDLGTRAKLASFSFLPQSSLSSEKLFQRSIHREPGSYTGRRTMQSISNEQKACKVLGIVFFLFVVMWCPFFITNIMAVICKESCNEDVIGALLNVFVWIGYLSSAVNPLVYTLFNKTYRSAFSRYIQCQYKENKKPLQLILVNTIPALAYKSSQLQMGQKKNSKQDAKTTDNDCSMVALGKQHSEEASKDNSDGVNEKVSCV
In short: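 Antagonist-mode intracellular calcium assay: DOI (4 nM) added after 5 min compound pre-incubation at room temperature to dye-loaded HTR2A-CHO cells. Fluorescence followed for 3 min, sampled every second.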

[9] = biological target: 5-hydroxytryptamine receptor 2A (Homo sapiens) (UniProt P28223); test: 5-hydroxytryptamine receptor 2A (HTR2A) small molecule agonists, cell-based qHTS assay (AID 1963587); also: nearly all actives have a fitted effect of over 30% in size
In short: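 Kinetic calcium-flux fluorescence (2 min, 1 sec intervals) after compound addition in agonist mode. HTR2A-CHO cells were cultured 18 h, then dye-loaded 1 h at 37 C.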

[10] = biological target: Muscarinic acetylcholine receptor M1 (Homo sapiens) (UniProt P11229); test: Cholinergic receptor muscarinic 1 (CHRM1) small molecule antagonists, cell-based qHTS assay (AID 1963588); also: nearly all actives have a fitted effect of over 40% in size; also: potency is read from the fitted curve at half-maximal effect
Chain of Muscarinic acetylcholine receptor M1 (Homo sapiens) (P11229 whole entry, looked up): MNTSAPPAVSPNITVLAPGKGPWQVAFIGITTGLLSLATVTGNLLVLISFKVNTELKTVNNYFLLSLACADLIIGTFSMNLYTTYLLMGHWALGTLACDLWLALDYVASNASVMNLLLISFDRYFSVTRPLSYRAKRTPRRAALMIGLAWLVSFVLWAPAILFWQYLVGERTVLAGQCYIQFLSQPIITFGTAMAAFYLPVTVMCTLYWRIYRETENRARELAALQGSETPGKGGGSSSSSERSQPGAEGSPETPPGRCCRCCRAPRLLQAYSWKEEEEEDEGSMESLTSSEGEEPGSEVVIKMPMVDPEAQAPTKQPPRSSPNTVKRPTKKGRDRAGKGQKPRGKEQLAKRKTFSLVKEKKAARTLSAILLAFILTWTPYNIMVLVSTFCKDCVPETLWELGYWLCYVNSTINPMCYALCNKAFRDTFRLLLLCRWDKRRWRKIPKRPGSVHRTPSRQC
In short: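 CHRM1-CHO calcium-flux assay, antagonist mode. Cells were seeded 18 h, dye-loaded 1 h at 37 C and given compound for 5 min at RT, then acetylcholine was added at 50nM. FDSS fluorescence was read 3 min; 15 concentrations, three runs.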

[11] = biological target: Muscarinic acetylcholine receptor M1 (Homo sapiens) (UniProt P11229); test: Cholinergic receptor muscarinic 1 (CHRM1) small molecule agonists, cell-based qHTS assay (AID 1963589); also: nearly all actives have a fitted effect of over 35% in size
In short: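 Agonist-mode qHTS in CHO cells stably carrying human muscarinic M1. Intracellular calcium is tracked by fluorescence every second after compound transfer; each compound runs at 15 concentrations in three independent runs.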

[12] = biological target: Beta-2 adrenergic receptor (Homo sapiens) (UniProt P07550); test: Adrenergic beta2 receptor (ADRB2) small molecule antagonists, cell-based qHTS assay (AID 1963592); also: nearly all actives have a fitted effect of over 50% in size; also: potency is read from the fitted curve at half-maximal effect
Chain of Beta-2 adrenergic receptor (Homo sapiens) (P07550 whole entry, looked up): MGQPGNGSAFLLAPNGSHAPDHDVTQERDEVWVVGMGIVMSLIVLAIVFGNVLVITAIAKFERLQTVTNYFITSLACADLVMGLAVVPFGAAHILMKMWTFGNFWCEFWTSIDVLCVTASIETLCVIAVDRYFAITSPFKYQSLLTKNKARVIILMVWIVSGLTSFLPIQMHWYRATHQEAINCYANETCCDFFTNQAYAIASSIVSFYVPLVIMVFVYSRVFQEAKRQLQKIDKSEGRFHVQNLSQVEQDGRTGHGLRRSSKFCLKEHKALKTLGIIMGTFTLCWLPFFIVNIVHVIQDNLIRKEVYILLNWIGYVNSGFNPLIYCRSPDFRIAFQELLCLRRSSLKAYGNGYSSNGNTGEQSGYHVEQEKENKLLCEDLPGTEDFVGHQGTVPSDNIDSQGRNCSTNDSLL
In short: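 Cells (CHO, stable ADRB2 overexpression) incubated 18-20hr at 37C; compounds added from DMSO; agonist mix (1nM isoproterenol, 100uM IBMX, 25uM Ro-20-1724) added; 0.5hr RT; d2-cAMP and anti-cAMP-cryptate added; 1hr RT; 665/615 nm read.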

[13] = biological target: D(2) dopamine receptor (Homo sapiens) (UniProt P14416); test: Dopamine D2 receptor (DRD2) small molecule agonists, cell-based qHTS assay (AID 1963594); also: nearly all actives have a fitted effect of over 35% in size
Chain of D(2) dopamine receptor (Homo sapiens) (P14416 whole entry, looked up): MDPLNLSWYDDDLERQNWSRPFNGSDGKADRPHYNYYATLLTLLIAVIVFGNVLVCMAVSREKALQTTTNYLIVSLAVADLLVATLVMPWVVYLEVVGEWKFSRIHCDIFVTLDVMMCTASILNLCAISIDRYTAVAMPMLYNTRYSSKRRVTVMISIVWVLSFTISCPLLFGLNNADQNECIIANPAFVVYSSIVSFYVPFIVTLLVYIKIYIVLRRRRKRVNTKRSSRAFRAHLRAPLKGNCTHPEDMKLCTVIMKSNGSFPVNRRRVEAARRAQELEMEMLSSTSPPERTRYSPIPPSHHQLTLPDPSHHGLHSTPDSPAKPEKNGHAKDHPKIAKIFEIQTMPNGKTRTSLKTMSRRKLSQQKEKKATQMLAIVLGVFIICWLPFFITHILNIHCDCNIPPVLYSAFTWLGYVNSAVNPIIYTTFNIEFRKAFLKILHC
In short: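 cAMP accumulation in DRD2-HEK293 cells measured by HTRF after 1 h detection; compounds added 10 min before NKH477 (200nM […]) forskolin-analogue stimulation, 30 min at room temperature, with Ro20-1724 present at 0.1 mM final.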

[14] = biological target: D(2) dopamine receptor (Homo sapiens) (UniProt P14416); test: Dopamine D2 receptor (DRD2) small molecule antagonists, cell-based qHTS assay (AID 1963595; active = well fitted inhibition curve with a large enough effect in the signal ratio in the repeat runs, with a control signal flat; the % refers to the signal ratio)
In short: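 Readout: HTRF cAMP, cAMP-d2 competing with cellular cAMP for anti-cAMP cryptate, read after 1 h. Cells: DRD2-HEK293. Conditions: 0.1 mM Ro20-1724, 12 nM quinpirole, 200 nM NKH477, 30 min RT.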

[15] = p53 small molecule agonists, cell-based qHTS assay with human liver microsomes: qHTS cell viability counter screen (AID 1963579); also: nearly all actives have a fitted effect of over 45% in size
In short: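 Tox21 library compounds, delivered from DMSO stocks, were tested on p53RE-bla cells together with 0.5 mg/mL human liver microsomes and 0.5 mg/mL NADPH (final) over 16 h at 37 C; CellTiter-Glo luminescence served as the cytotoxicity measure.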

[16] = p53 small molecule agonists, cell-based qHTS assay (AID 1963582; active = well fitted activation curve with a large enough effect in the signal ratio in the repeat runs, not every such curve was filed as active; the % refers to the signal ratio; also: potency is read from the fitted curve at half-maximal effect)
In short: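 Quantitative HTS in p53RE-bla cells: after a 5 h settling period, compounds delivered in DMSO were left on cells for 16 h at 37 C, and reporter induction was measured as fluorescence following 2 h substrate loading.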

[17] = cAMP Responsive Elements (CRE) small molecule agonists, cell-based qHTS assay (AID 1963590)
In short: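 Agonist mode qHTS in CRE-bla HEK 293T cells: compounds dosed from DMSO for 3 h at 37 C/5% CO2, followed by LiveBLAzer B/G FRET substrate for 2 h at room temperature.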

[18] = cAMP Responsive Elements (CRE) small molecule antagonists, cell-based qHTS assay (AID 1963591; active = well fitted inhibition curve with a large enough effect in the signal ratio in the repeat runs, not every such curve was filed as active; the % refers to the signal ratio)
In short: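 Antagonist mode: test compounds are co-incubated with the adenylyl cyclase activator NKH477 (0.25 uM final) on CRE-bla HEK293T cells for 3 h at 37 °C, followed by LiveBLAzer substrate loading.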

[19] = biological target: Beta-2 adrenergic receptor (Homo sapiens) (UniProt P07550); test: Adrenergic beta2 receptor (ADRB2) small molecule agonists, cell-based qHTS assay (AID 1963593);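 also: CHO cells stably overexpressing human ADRB2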
In short: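 CHO cells stably over-expressing ADRB2 were plated overnight at 37C, then dosed with compounds plus a stimulation mix containing 100uM IBMX and 25uM Ro-20-1724 for 0.5hr at room temperature. cAMP was measured by HTRF competition, 1hr.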

[20] = p53 small molecule agonists, cell-based qHTS assay with rat liver microsomes: qHTS cell viability counter screen (AID 1963580); also: nearly all actives have a fitted effect of over 45% in size
In short: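 Intracellular ATP, by CellTiter-Glo luminescence, defines viability. HCT-116 p53RE-bla cells, 4,000 per well, were compound-treated in the presence of rat liver microsomes and NADPH for 16 h at 37 C.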

Measured: Potency

O=C(c1ccccc1)C(Cl)Cl
active: [1] 27.3 µM
not listed: [15] | [16] | [17] | [18] | [19] | [20]
inactive: all other assays above

OC(c1ccc(Cl)cc1)(c1ccc(Cl)cc1)c1cccnc1
active: [10] 16.8 µM
not listed: [7] | [8] | [11] | [19] | [20]
inactive: all other assays above

Cc1cc(C2CC2)nc(Nc2ccccc2)n1
active: [1] 68.6 µM | [10] 14.9 µM | [12] 54.5 µM
not listed: [8] | [14] | [17] | [18] | [19] | [20]
inactive: all other assays above

Clc1ccc(Oc2ccccc2)cc1
not listed: [8] | [11] | [20]
inactive: all other assays above

CC(Cl)(Cl)[N+](=O)[O-]
not listed: [12] | [20]
inactive: all other assays above

O=C(O)CCCCCCNC1c2ccccc2CCc2ccccc21
not listed: [7] | [14] | [15] | [16]
inactive: all other assays above

C=C(C)CN(CC)c1c([N+](=O)[O-])cc(C(F)(F)F)cc1[N+](=O)[O-]
active: [1] 54.5 µM
not listed: [6] | [11] | [16] | [19]
inactive: all other assays above

CC(CC(C(N)=O)(c1ccccc1)c1ccccc1)N(C)C (stereo not given)
active: [10] 0.0082 µM
not listed: [7] | [12] | [15]
inactive: all other assays above

CC(C)C1CCC(Cc2ccc(Cl)cc2)C1(O)Cn1cncn1 (stereo not given)
active: [8] 37.1 µM | [12] 30.3 µM
inactive: [1] | [2] | [3] | [4] | [5] | [6] | [16] | [13]

CCCCCl
not listed: [7] | [11] | [19]
inactive: all other assays above

C[C@H]1CNCCc2ccc(Cl)cc21
active: [12] 23.7 µM
not listed: [6] | [8] | [9] | [10] | [19]
inactive: all other assays above

O=C1C(=O)c2cccc3cccc1c23
active: [1] 27.3 µM
not listed: [7] | [8] | [16] | [17] | [19]
inactive: all other assays above

CN[C@@H](C)[C@H](O)c1ccccc1
not listed: [6] | [12] | [17]
inactive: all other assays above

CC1=C(C(=O)Nc2ccccc2)S(=O)(=O)CCO1
active: [1] 10.9 µM | [16] 28.9 µM
not listed: [7] | [9] | [10] | [19]
inactive: all other assays above

CCCCOC(C)=O
not listed: [7] | [8]
inactive: all other assays above
